Screening results as filed in PubChem BioAssay.
Marburg entry inh: inhibitors of Marburg virus binding or cell entry; Marburg virus pseudotyped entry inhibition, cell reporter; Potency, µM (titrated, usually from 37.8 µM), inactives show top-dose activity change, negative = inhibition, usual class: inhibitors; 1.8% of 300,000 active; calls by dose curve; tested in HEK293 cells; note: potency is the fitted concentration of half-maximal effect
VACV Venus inh: inhibitors of vaccinia virus (Venus reporter). Vaccinia virus Venus reporter expression, fluorescence. Potency, µM (doses to about 36.5 µM), without a hit: at the highest dose activity change, negative = inhibition, hits mostly inhibitors. 0.46% of 330,000 active. AID 720580; calls by dose curve; tested in A549 cells; note: potency is the fitted concentration of half-maximal effect; nearly all actives have a fitted effect of over 30% in size
Vaccinia mCherry: inhibitors of vaccinia virus infection (mCherry reporter signal). Potency, µM (highest dose often 36.5 µM), for the others: top-dose activity change, negative = inhibition, actives largely listed as inhibitors. AID 720579. 0.63% of 310,000 active. Vaccinia virus mCherry reporter infection, fluorescence; calls by dose curve; tested in A549 cells; note: potency is the fitted concentration of half-maximal effect; nearly all actives have a fitted effect of over 35% in size
HCV inh: inhibitors of hepatitis C virus infection | Huh7.5.1 HCVcc-Cre infection, luciferase reporter, 44 h | Potency, µM (series often up to 41.8 µM), for the others: at the top dose activity change, negative = inhibition, usual class: inhibitors | 3.4% of 340,000 active | AID 651820; active = well fitted inhibition curve with a large enough effect; inconclusive = small, poorly fitted or top-dose-only effect, or another doubt; inactive = no such curve, though single readings can be large or run the other way; note: potency is the fitted concentration of half-maximal effect
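1,000 cells/well; 4 h culture; + compound; + HCVcc-Cre (~0.5 moi); 44 h; luciferase substrate, RT 15 min; read 15 sec.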
Lassa entry inh: Lassa virus entry inhibition; Lassa virus pseudotype entry inhibition, cell reporter; 1.2% of 300,000 active; Potency, µM (doses to about 37.9 µM), for inactives: at the top dose activity change, negative = inhibition, most hits filed as inhibitors; AID 540256; calls by dose curve; tested in HEK293 cells; note: potency is the fitted concentration of half-maximal effect; nearly all actives have a fitted effect of over 50% in size
HCMV antiviral: inhibitors of human cytomegalovirus; HFF cells, HCMV-luciferase reporter, 72 h; active compounds read low; activity change, negative = inhibition, % at 57.5 µM; 4.5% of 410,000 active; AID 1259415; in the data active = activity change below about -60%; inconclusive = no clear call, values can overlap the other calls; inactive = above about -39%
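HFF cells seeded 16 h at 37C, treated with compounds, infected with luciferase-reporter HCMV at MOI 1 PFU/cell; luciferase read at 72 h post infection, normalized to buffer-only and Salinomycin controls.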
* = called active by the depositor; i = inactive; ? = inconclusive; · = no result shown; ! = not confirmed by another sample; [ ] = another dose, or the depositor's remark. This is a sample that favours compounds with a hit; in the whole collection about 7.8% have one here. % is set by controls: 0 for no effect and ±100 for the full control effect.

SMILES | Marburg entry inh | VACV Venus inh | Vaccinia mCherry | HCV inh | Lassa entry inh | HCMV antiviral
CCCn1c(CNc2ccc(Br)cc2)nc2ccccc21 | · | ? | 11.2µM* | ? | · | ?
COc1ccccc1-c1nnc(NC(=O)CCS(=O)(=O)c2ccc(F)cc2)o1 | · | 4.47µM* | ? | · | · | -11.2
CC(C)(C)OC(=O)N1CCC(c2c(C(=O)Nc3ccc4c(c3)OCCO4)cnn2-c2ccc(F)cc2)CC1 | · | -17.7% | -27.6% | · | ? | -5.9
CCN(C)C(=O)C1=COC2=NC(=O)N(Cc3ccccc3C(F)(F)F)CCN12 | · | · | · | · | · | -2.0
O=C(NC[C@H]1CCCO1)c1cccc2c1C(=O)c1ccc(-c3ccc(F)cc3OCc3ccccc3)cc1S2(=O)=O | · | ? | ? | 10µM* | · | -34.1
CCCCC[C@H](O)/C=C/[C@H]1CCC(=O)[C@@H]1CCCCCCC(=O)N1CCCCC1CO (some centres undefined) | ? | -23.9% | i | -26.1% | ? | -74.3*
COc1ccc(N2C3=[N+](CCCC3)CC2(C)O)cc1 (centres undefined) | 3.7% | · | · | 5.1% | 3.0% | -77.9*
CCOc1ccc(N2CC(NC(=O)c3ccc(Cl)cc3)CC2=O)cc1 (centres undefined) | · | -1.4% | 4.1% | · | 13.1%[46.1 µM] | -6.7
Cc1cc(C)c2nc(N3CCCC(C(=O)NCc4cccc(Cl)c4)C3)sc2c1 (centres undefined) | -27.1%[46.1 µM] | -16.9% | -9.8% | · | · | 6.9
COc1cc(-c2nc(-c3ccc(NC(=O)c4ccc(Br)o4)cc3)no2)cc(OC)c1OC | ? | · | · | ? | ? | 43.7
CN(CCO)C(=O)c1cn(C2CCN(Cc3cccc4ccccc34)CC2)nn1 | · | -6.4% | -10.4% | · | · | ·
CC(=O)Nc1ccc2nc(-c3ccccn3)[nH]c2c1 | 9.9% | ? | ? | 2.9% | ? | 49.1
Cc1ccc(Cl)cc1-n1c(=O)c2sc3ccccc3c2n(Cc2ccccc2)c1=O | 9.3%[46.1 µM] | 1.7% | -0.8% | · | 2.4%[46.1 µM] | 3.3
Cn1cc(CN2CCCC(C(=O)c3cc(F)ccc3F)C2)c2ccccc21 (centres undefined) | 10µM* | -20.9% | -20.4% | -19.0% | ? | -29.8
NC(=O)[C@H]1CC2(CC(c3cccc(NC(=O)CC(c4ccccc4)c4ccccc4)c3)=NO2)CN1C(=O)CC(c1ccccc1)c1ccccc1 (some centres undefined) | · | -25.9% | -4.7% | -20.5% | · | -33.2
CC(C)(C)c1cc(NCc2ccccn2)n2ncc(-c3ccccc3)c2n1 | ? | -3.3%[7.34 µM] | -3.4%[7.34 µM] | 12.6µM* | ? | -6.5
Cc1ccccc1-c1cc(C(=O)NCc2cccc(C(F)(F)F)c2)n(CC2CC(c3cccnc3)=NO2)n1 (centres undefined) | · | -14.0% | -0.5% | 8.91µM* | · | -13.0
Cc1cccc2sc(NNC(=O)c3ccc(S(=O)(=O)N4CCCC(C)C4)cc3)nc12 (centres undefined) | ? | ? | ? | 2.82µM* | ? | -71.7*
Cc1nn(Cc2ccccc2)c2sc(C(=O)NCc3cccnc3)cc12 | -6.4% | -23.3% | ? | 7.94µM* | ? | 10.0
CCCCN(C)CCNC(=O)C1CCN(c2nc3ccc(CC)cc3s2)CC1 | ? | -9.7% | -6.2% | · | 25.9%[46.1 µM] | -97.9*
COc1cccc(Nc2c3c(nc4c(-c5ccccc5)c(C)nn24)CCC3)c1 | ? | -23.4% | -5.8% | ? | ? | -63.4*
COc1cc(NC(=O)C2CCN(c3nc4ccccc4nc3C(F)(F)F)CC2)cc(OC)c1 | · | -6.4% | -0.4% | · | -22.7%[46.1 µM] | -12.4
Cc1cccc(NC(=O)CSc2nc3ccccc3c(=O)n2C)c1C | · | -24.1% | -10.0% | · | · | -68.0*
CC[C@H]1CN2CCc3cc(OC)c(OC)cc3[C@H]2C[C@@H]1C[C@@H]1NCCc2cc(OC)c(OC)cc21 | 0.224µM* | · | · | · | · | ·
CCN(CC)c1ccc(NC(=O)CCCN2C(=O)C(c3ccccc3)Oc3cccnc32)c(C)c1 (centres undefined) | · | -12.2% | -18.0% | · | -4.0%[46.1 µM] | 12.0
SMILES | Marburg entry inh | VACV Venus inh | Vaccinia mCherry | HCV inh | Lassa entry inh | HCMV antiviral
Cc1ccc(NC(=O)c2ccc(Cl)c(NC(=O)c3cccs3)c2)cc1 | · | · | · | 12.6µM* | · | 37.4
CCc1ccc(OCC(=O)N/N=C(\C)c2ccc3c(c2)OCCO3)cc1 | ? | -13.8% | i | -3.9% | ? | -36.4
O=C1NC(=O)/C(=C/c2ccc(-c3ccc(F)cc3O)o2)S1 | 6.3% | · | · | · | 1.3% | ·
N#Cc1c(NC(=O)CSc2ncn[nH]2)sc2c1CCCC2 | ? | ? | ? | ? | 2.31µM* | -36.8
Cc1ccc(-c2onc(C)c2C)cc1S(=O)(=O)N1CCc2ccccc21 | · | ? | -3.1% | · | -10.5%[46.1 µM] | ?
CN(C)c1ccc(/C=C2\Cc3ccccc3C2=O)cc1 | · | 40.8% | -13.4% | · | · | ·
CCN(CC)C(=O)c1ccc(NC(=O)c2cccc(S(=O)(=O)N3CCN(Cc4ccccc4)CC3)c2)cc1 | ? | ? | -17.5% | 6.31µM* | -29.1% | -77.9*
COc1ccc(F)cc1C(=O)C1CCCN(Cc2cn(C)c3ccccc23)C1 (centres undefined) | 14.6µM* | -24.5% | -22.4% | ? | ? | -26.7
Cc1ccc2cc(CN(Cc3ccccc3)Cc3nnnn3C3CCCC3)c(=O)[nH]c2c1 | ? | ? | -16.7% | ? | -15.6% | -37.0
O=[N+]([O-])c1ccc(-c2cn3ccccc3n2)cc1 | · | · | · | 7.7% | · | -64.7*
COc1ccc(OC2CCN(S(=O)(=O)c3ccc(OC)cc3)CC2)cc1 | -29.3%[46.1 µM] | 8.6% | 5.8% | ? | ? | ?
CSc1cccc(NC(=O)C(C)C)c1 | 1.2% | -2.6% | i | -6.1% | 18.8% | -7.9
C=CCOc1ccccc1C(=O)/C=C1/C(=O)Nc2ccccc21 | · | · | · | -12.6% | · | -102.9*
O=C(Cc1cccs1)Nc1nc2c(ccc3ccccc32)s1 | ? | ? | -20.1%[1.46 µM] | ? | 7.94µM* | 63.1
CCOc1ccc(NC(=O)c2oc3ccccc3c2NC(=O)c2cc3ccccc3o2)cc1 | ? | -2.1% | 5.8% | · | 17.7%[46.1 µM] | 21.7
CCOc1cc2ccccc2cc1C(=O)OCC(=O)Nc1ccc(Br)cc1 | · | -10.7% | -2.2% | · | · | ·
Cc1cc(C)cc(C(=O)NCc2nc(-c3cccc(NC(=O)c4ccccn4)c3)oc2C)c1 | · | 0.0% | -12.7% | · | · | ·
Cc1cc2ccccc2n1-c1ccc(C(=O)N2CCCCC2)s1 | · | -7.5% | -6.8% | · | -30.1%[46.1 µM] | -11.8
CN(C)CCCN(C(=O)c1ccc2c(c1)CCCC2)c1nc2c(F)cccc2s1 | -17.7% | -19.5% | -29.6% | 7.94µM* | ? | -34.9
c1ccc2c(c1)nnn2Cn1nnc2ccccc21 | · | 2.2% | i | · | · | -63.0*
C/C(N)=C(/C#N)C(=O)CSc1nnc(Nc2c(C)cccc2C)s1 | ? | 2.7% | -24.4% | -0.7% | -3.2%[46.1 µM] | -67.1*!
Cc1ccc(-c2nc(P(=O)(c3ccccc3)c3ccccc3)c(N3CCOCC3)o2)cc1 | 10.3µM* | · | · | ? | ? | -6.6
CN(/N=C/c1ccc(Cl)cc1Cl)c1ncc(Cl)cc1C(F)(F)F | · | · | · | 5.3% | · | 12.1
COc1ccc(CNC(=O)c2cc3cc(S(=O)(=O)N4CCCCC4)ccc3n2C)c(OC)c1 | · | -19.1% | -17.7% | · | ? | 9.0
